From PubChem BioAssay (NCI)
About 83,000 compounds went through this panel and 20% of them were active in at least one assay; those are over-represented in the sample as a whole.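 Note: values are percent growth. 100 is the growth of untreated cells, values between 100 and 0 indicate rising inhibition; between -100 and 0 indicates cell death.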 Active and inactive are the calls of the source. How the source made its calls: active means growth percent below 10; inactive means the rest.

Assays:
Assay in all cases: NCI-60 one-dose screen, 48 h (100 = growth as untreated, 0 = no growth, -100 = all killed)
Details in all cases: 10 µM unless noted
[1] = test system: DU-145 prostate
[2] = test system: K-562 leukemia
[3] = test system: MALME-3M melanoma
[4] = test system: MDA-MB-231 breast
[5] = test system: RXF 393 renal
[6] = test system: SF-268 CNS
[7] = test system: SF-295 CNS
[8] = test system: SF-539 CNS
[9] = test system: UACC-257 melanoma
[10] = test system: HCT-15 colon
[11] = test system: HT29 colon
[12] = test system: SNB-75 CNS
[13] = test system: SNB-19 CNS
[14] = test system: U251 CNS
[15] = test system: PC-3 prostate
[16] = test system: SK-MEL-5 melanoma
[17] = test system: UACC-62 melanoma
[18] = test system: LOX IMVI melanoma
[19] = test system: SK-MEL-28 melanoma
[20] = test system: M14 melanoma

Measured: growth

CCCC(CCC)Oc1ccc(CCCC2=C(O)c3ccccc3C(=O)C2=O)cc1
active: [18] 5.38%
inactive: [1] 33.4% | [2] 23% | [3] 57% | [4] 54.6% | [5] 58.7% | [6] 45.3% | [7] 28.2% | [8] 23.1% | [9] 40.5% | [10] 21.7% | [11] 25.8% | [12] 46.1% | [13] 28.2% | [14] 27.1% | [15] 27.7% | [16] 13.1% | [17] 30.4% | [19] 59.2%

COc1cc(NC(C)CCCN)c2nccc(C)c2c1OC (stereo unspecified)
inactive: [1] 71.3% | [2] 65% | [3] 104% | [4] 59.5% | [5] 164% | [6] 126% | [7] 115% | [8] 41.3% | [9] 112% | [10] 84.4% | [11] 57.9% | [12] 103% | [13] 97.6% | [14] 64.5% | [15] 72.3% | [16] 86.8% | [17] 97.2% | [18] 58.5% | [19] 117%

Brc1c(-c2ccncc2)nc2n1CCS2
inactive: [1] 116% | [2] 111% | [3] 114% | [4] 101% | [5] 84.6% | [6] 107% | [7] 102% | [8] 119% | [9] 91.1% | [10] 105% | [11] 87% | [12] 101% | [13] 103% | [14] 91.3% | [15] 84.5% | [16] 103% | [17] 84.4% | [18] 89.4% | [19] 93.5%

CC[n+]1c(C)ccc2cc(C)ccc21
inactive: [1] 126% | [2] 91.2% | [3] 131% | [4] 91.7% | [5] 111% | [6] 102% | [7] 119% | [8] 110% | [9] 105% | [10] 94.5% | [11] 108% | [12] 83.7% | [13] 92.7% | [14] 93.5% | [15] 104% | [16] 99.2% | [17] 96.1% | [18] 90.8% | [19] 105%

Cc1ccc2c(O)c(O)cc(NC(C)CCCN)c2n1 (stereo unspecified)
inactive: [1] 74.5% | [2] 42.1% | [3] 81.6% | [4] 57.2% | [5] 93.3% | [6] 92.2% | [7] 90.6% | [8] 14.6% | [9] 98.4% | [10] 116% | [11] 47.7% | [12] 108% | [13] 87.7% | [14] 25.7% | [15] 89.2% | [16] 95.7% | [17] 113% | [18] 31.2% | [19] 131%

CCC(CCCN1C(=O)c2ccccc2C1=O)Nc1cc(OC)cc2c(C)ccnc12 (stereo unspecified)
inactive: [1] 86.7% | [2] 72.4% | [3] 111% | [4] 81.1% | [6] 113% | [7] 93.3% | [8] 76.5% | [9] 88.6% | [10] 91.5% | [11] 100% | [12] 92.2% | [13] 102% | [14] 90.7% | [15] 89.1% | [16] 85.3% | [17] 69.5% | [18] 95.8% | [19] 101%
active: [5] -10.2%

COc1cc(-c2nn(-c3ccc(NC(=O)c4ccc(Cl)c(Cl)c4)cc3)cc2-c2ccncc2)ccc1Cl
inactive: [1] 82% | [2] 17% | [3] 111% | [4] 54.9% | [6] 67.6% | [8] 47.7% | [9] 110% | [20] 62.3% | [13] 85.9% | [14] 48.7% | [15] 68.6% | [16] 64.8% | [17] 64.4% | [18] 35.9% | [19] 67.8%
active: [5] -55.1% | [7] -42.3% | [11] -14.7%

FC(F)(F)c1cccc(-c2[nH]ncc2-c2nnnn2-c2ccccc2)c1
active: [5] -20.4%
inactive: [1] 76.1% | [2] 11.8% | [3] 61.6% | [4] 41% | [6] 66.4% | [7] 56.7% | [8] 63.9% | [9] 48.4% | [10] 35.6% | [11] 15.1% | [12] 47.5% | [13] 50.8% | [14] 30.1% | [15] 44% | [16] 20.8% | [17] 36.9% | [18] 44.8% | [19] 60.8%

COCn1c(C(=O)OC)cc2oc(/C=C3/SC(=S)N(N)C3=O)cc21
inactive: [1] 94.1% | [2] 63.7% | [3] 45.8% | [4] 110% | [5] 27.6% | [6] 73.1% | [7] 82.3% | [8] 90.3% | [9] 113% | [10] 105% | [11] 97.2% | [12] 64.6% | [13] 97.2% | [14] 75.8% | [15] 57.2% | [16] 91.7% | [17] 94% | [18] 87.3% | [19] 92.9%

O=C(O)/C(Br)=C/c1c[nH]c2ccc(Br)cc12
inactive: [1] 115% | [2] 68% | [3] 106% | [4] 102% | [5] 109% | [6] 124% | [7] 102% | [8] 112% | [9] 117% | [10] 114% | [11] 106% | [12] 105% | [13] 126% | [14] 105% | [15] 123% | [16] 107% | [17] 104% | [18] 101% | [19] 63.7%

CCOC(=O)c1cc(-c2ccc(OC)cc2)[nH]c1NNC(=O)CCOC
inactive: [1] 108% | [2] 99.8% | [3] 98.4% | [4] 95% | [5] 104% | [6] 121% | [7] 95.3% | [8] 106% | [9] 105% | [10] 111% | [11] 112% | [12] 106% | [13] 103% | [14] 101% | [15] 93.2% | [16] 99.3% | [17] 93.6% | [18] 94.8% | [19] 114%

C/C(=C\c1ccc2ccccc2c1)[N+](=O)[O-]
inactive: [1] 27% | [4] 50.8% | [6] 21% | [7] 92.2% | [8] 15.6% | [9] 68.9% | [20] 22.4% | [13] 90.6% | [14] 72.7% | [15] 25.3% | [16] 71.3% | [17] 78.2% | [19] 37%
active: [2] 5.31% | [3] -58.7% | [5] -86.1% | [11] -9.28% | [18] -80.9%

O=Nc1ccc(O)c2ccccc12
inactive: [1] 56.7% | [2] 12.1% | [4] 52.5% | [5] 10.9% | [6] 10.5% | [7] 62.9% | [10] 23.6% | [13] 57.8% | [17] 15.8% | [19] 13.3%
active: [3] -58.5% | [8] 0.651% | [9] -68.5% | [11] 1.37% | [12] -64.5% | [14] -14% | [15] -10.5% | [16] -97.4% | [18] -1.33%

CCCCCCCCCCCCOC(=N)N(C)C
inactive: [1] 112% | [2] 96.3% | [3] 88.9% | [4] 104% | [5] 112% | [6] 101% | [7] 98.4% | [8] 99.4% | [9] 92.2% | [20] 106% | [11] 102% | [13] 96.1% | [14] 94.8% | [15] 91.4% | [16] 109% | [17] 93.9% | [18] 74.2% | [19] 106%

CCCOC(=O)c1c(C)n(C)c2scc[n+]12
inactive: [1] 77.8% | [2] 65% | [3] 92.5% | [4] 80.1% | [5] 67.8% | [6] 89.3% | [7] 54.1% | [8] 81.1% | [9] 78.8% | [10] 85.2% | [11] 79% | [12] 80.1% | [13] 88% | [14] 55.9% | [15] 75.6% | [16] 102% | [17] 84% | [18] 82% | [19] 91.5%

CC(=O)N1N=C(c2ccc(Cl)cc2)CC1c1cn(-c2ccccc2)nc1-c1ccc([N+](=O)[O-])cc1 (stereo unspecified)
inactive: [1] 116% | [2] 118% | [3] 92% | [4] 104% | [5] 135% | [6] 102% | [7] 104% | [8] 93.6% | [9] 106% | [10] 92.6% | [11] 93.8% | [12] 72.5% | [13] 90.1% | [14] 96.9% | [15] 108% | [16] 101% | [17] 85.1% | [18] 97.8% | [19] 110%

Cc1ccc(NC(=O)CCl)cc1Cl
active: [18] 6.84%
inactive: [1] 111% | [2] 87.3% | [3] 78.7% | [4] 89.4% | [5] 102% | [6] 103% | [7] 81.2% | [8] 108% | [9] 90.5% | [10] 80.9% | [11] 107% | [12] 91% | [13] 94.5% | [14] 80.5% | [15] 86.8% | [16] 87.2% | [17] 80.5% | [19] 107%

O=C(CBr)OCc1ccc([N+](=O)[O-])o1
inactive: [1] 108% | [2] 111% | [3] 107% | [4] 101% | [5] 94.8% | [6] 88.6% | [7] 96.5% | [8] 103% | [9] 88.5% | [11] 104% | [12] 91.4% | [13] 104% | [14] 92.1% | [15] 76.2% | [16] 113% | [17] 90.4% | [18] 83% | [19] 99.2%

CC(C)(C)C(=O)CCCCCCCC/C=C/CCCC(O)c1ccco1 (stereo unspecified)
inactive: [1] 102% | [2] 82.4% | [3] 109% | [4] 102% | [5] 99.7% | [6] 106% | [7] 105% | [8] 97.3% | [9] 105% | [10] 118% | [11] 107% | [13] 109% | [14] 105% | [15] 102% | [16] 107% | [17] 95.2% | [18] 102% | [19] 106%
